In the supplement of paper PMC10105736:
Values without a mark were called inactive.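 How the source made its calls: active = MAPPIT score above the 99th percentile of random reference set scores in the same batch; inactive = at or below it.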

Columns and labels:
Assay in all cases: MAPPIT interaction score (arbitrary units); higher = stronger binary interaction signal, active = hit call of the paper
cactin = conditions: MAPPIT configuration: N-N; pair source set: RRS
e(y)2 = conditions: MAPPIT configuration: N-N; pair source set: screen_2
cathD = conditions: MAPPIT configuration: N-N; pair source set: DPIM
emb = conditions: MAPPIT configuration: N-N; pair source set: Lit-BM-16
dimm = conditions: MAPPIT configuration: N-N; pair source set: DPIM
cic = conditions: pair source set: Lit-BM-16
rl = conditions: MAPPIT configuration: N-N; pair source set: Curagen_high_conf
corto = conditions: pair source set: Lit-BM-16
cpa = conditions: MAPPIT configuration: N-N; pair source set: Lit-BM-16
dnd = conditions: MAPPIT configuration: N-N; pair source set: screen_2
dre4 = conditions: MAPPIT configuration: N-N; pair source set: Lit-BM-16
eIF3f1 = conditions: MAPPIT configuration: N-N; pair source set: Lit-BM-16
dgt4 = conditions: MAPPIT configuration: N-N; pair source set: Lit-BM-16
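Further: HEK293T cells with Epo stimulation, STAT-responsive firefly luciferase reporter, fold induction versus unstimulated cells divided by the larger fold induction of two negative controls lacking either bait or prey.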

B1: Gs1 (protein)
chain: MALRVAGLFLKKELVAPATQQLRLLRTGNTTRSQFLANSPNTALDKSILQRYRNLETPANRVQATYLWIDGTGENIRLKDRVLDKVPSSVEDLPDWQYDGSSTYQAHGENSDTTLKPRAIYRDPFKPGKNDVIVLCDTYSADGKPTASNKRAAFQAAIDLISDQEPWFGIEQEYTLLDVDGRPFGWPENGFPAPQGPYYCGVGADRVYARDLVEAHVVACLYAGIDFAGTNAEVMPAQWEFQIGPAGIKACDDLWVSRYILQRIAEEYGVVVTFDPKPMEGQWNGAGAHTNFSTKEMRADGGIKAIEEAIEKLSKRHERHIKAYDPKEGKDNERRLVGRLETSSIDKFSWGVANRAVSVRVPRGVATAGKGYLEDRRPSSNCDPYAVCNAIVRTCLLNE
B1 was tested, and the MAPPIT interaction score (cactin) was -0.185.

B2: Mul1 (protein)
chain: MEFLHESVALGVDLLILGLCAREYVHYKRTAKVLKAAPQYNIDGDLKSVVERQRDKKIPYAVIRGTVTPIGVPLRSSLVPSVSGVLQIVKLHEHRVTRGFAGFWTEQHKLLHESANEMPFELRNQSHGVEIVDALSAAVLDVDVVYDNYEPSNLSLFDHVFGFFSGVRQRGLQTTEEVLREGSFLTAIGELELDGDTLRMQPSNEGPLFLTTATKSTLIKRFEDAKTTTILKLVVCSTISAILVAFIAKKLYRKRKQEREEAKIRERLDTERRERRARSRPHTLSQDQLCVVCSTNPKEIILLPCGHVCLCEDCAQKISVTCPVCRGSIVSKAAAFIA
B2 was tested, and the MAPPIT interaction score (e(y)2) was 5.68 (active).

B3: Wdr24 (protein)
chain: MPDSVEDTSTISLRICLEGHANALALNKDNNQIALAGRSLLKVYSINSNGFTESCNMRGKNQNLSYSANDVAWSTLDSNLLATAATNGVVSVWDLSKFGRQKQLLVYNEHERTAHTVTFHSSEPNILISGSQDGTIKCFDIRSDKSINTYFCNSESVRDVKFSPHTQNIFSAVSENGTVQLWDMRKWDKCMVQFTAHYGPVYTCDWHPTRNWLATGSRDKQIKVWNMDGRPGLEHTIHTIAVVGRVKWRPERTYHIASCALVVDYSVHVWDIRRPYIPFASFNEHTNVTTGIAWQGSDSHCLLSISKDSTIYKHAFKDATRPALKANAQGASLGRFGDISFANKIKEYEPKTSGASNTKSSSFIRRKTNVAGSIQFHLDHSKMYKFMVNDTFSGYPLSESVSRPTQEHESFIGCARELVISGKKLSELCEHNAEVSKKYGKHNATTLWNFIKLFYGSNHFEPPFEHRSSFSNQKNPMNSRRATQVASDWPQQRTELGQDLNGNTPETAHEIDVANVDDDTLGSSGVEHPPTSSVILSETQIISEITFDNFELLRNGFIYVGPTECPKALAFPALHHDVQAARPQLDLKASDHEKSPPPHVPTVLKVSHVPPIPMWEPHKFVSDALMLMNDVGDVQTALTVLIALGEARKLLPIDDALVEHWFYTYVDQLHRYELWNEACEVINRSWLRSVQQLNQHSTAMHTNCGECGRPMGGKVGWYCDKCKSMQSAKCCVCGLIVRGVYAWCQGCSHGGHIEHLQKYFAKHSKCPKCGHLCAYS
B3 gave an MAPPIT interaction score (cathD) of -0.0301.

B4: mbo (protein)
chain: MSLTDVLELNKTELFAKIRNGLPVVQRTQNLLDCKDDLLFAWHAKDSCLLVRNWRSSLAAKVNIQFQTLIPSSLVSLEVDRVLASNEGSLVALSGPRGVVIMELPRRWGPDGYYKDGKPVITCRTFGLDTQLFLKNPHLEVRQVRWHPHSVSDSTLLVLLNNNTIRVYNHSKLRHVWQVGPPVLRSGANNSLCDFGELAVDFDIAPAAKPRVTEPETAGNNETTLDKSNKTLVAAKSLPKQERIEWPMVVLRENGNIYILMTGVDSENTRLQGPVTITPQAHDNYGLESCALMIIPSLPPTIVIAESNGKLHHALLMEAEATEHSFNEVDDSVLIEPAEYVVHVLETVELELGISAPATGKEGGNCPIYLKRDLINELRYFAYHNAGLHAVTVSFIAELQRYLESESDEDRLELAVSASAEYILCTKFDSSETVNAVFGLALLQIPAGIVLLLGSGQVISLKLVIDAQLLVTPNENKPVDSEVSQQESGPPFVDTIKSLLQRSVNQPILADKLSSPSAQESFELLNQAIEVLREQYLKRHDLVRAAFTRHINQIQLKKEQQLQEIQDLEQERELISERAHKLAERFEEISYNQELLVRKCNALMQRANASLPNSVIAEREFSQEVIRLNKVTQSLAAGLETAKKTFNKQRYHIAQSQEDLKKNAYELPEKQHRTITEILTQLTGEIDRQITDVKRINKIVGI
B4 was tested, and the MAPPIT interaction score (emb) was 0.0885.

B5: Lsm12a (protein)
chain: MAAAAASAVNAVNDCFSIGSTVVCTTCFNEEVEGEVLAFDHNTKMLILKCRSKSTEELSDIYAMNLSLCSNVQVIKECNGNFDDPQKLNLEQVKMRLRKTVERRQDYLKSKNADVSPEAQELYRAIAKQYGYNEVSWQGLNIQILNEVTISPPYRVDNVVSSSNNETSCNYIKRIIKQFFNTRPSPVPESGAAASTSSPSVSPTSSSLASGSPVPAN
B5 gave an MAPPIT interaction score (dimm) of -0.17.

B6: rl (protein)
chain: MEEFNSSGSVVNGTGSTEVPQSNAEVIRGQIFEVGPRYIKLAYIGEGAYGMVVSADDTLTNQRVAIKKISPFEHQTYCQRTLREITILTRFKHENIIDIRDILRVDSIDQMRDVYIVQCLMETDLYKLLKTQRLSNDHICYFLYQILRGLKYIHSANVLHRDLKPSNLLLNKTCDLKICDFGLARIADPEHDHTGFLTEYVATRWYRAPEIMLNSKGYTKSIDIWSVGCILAEMLSNRPIFPGKHYLDQLNHILGVLGSPSRDDLECIINEKARNYLESLPFKPNVPWAKLFPNADALALDLLGKMLTFNPHKRIPVEEALAHPYLEQYYDPGDEPVAEVPFRINMENDDISRDALKSLIFEETLKFKERQPDNAP
In the case of B6, the MAPPIT interaction score (cic; MAPPIT configuration: N-C) is reported as 0.149, the MAPPIT interaction score (cic; MAPPIT configuration: N-N) is reported as 0.776 and the MAPPIT interaction score (rl) is reported as 0.844.

B7: corto (protein)
chain: MTMAACYANYDMSSLSHGMSALSALQQQQQQQQQQHSQTQQQHHHQQQQQHMYHAAVAAHQQQLLQQQQQQQHHRHHHQPANTSSSSNSRHSHAAATQTQVAAAVANSRQQQQQQQQQQQQQQQQQTASSNSNAAPAPSPQKDYSIPLHVDCSVEYELPNQPKPPAGQRVEPLLMIHPCYFRKMESQRRSPFVNNMHATARAVSSSSLSSGAALGGGGSGAAVATAPSSSAARRGARAATSAQQQQQQQQRYQQQQQQLRQQHQQMSQMSQQAHYPQQQSSLVRQHQQQQQQQQQQQRASSNQSQRQSQSQSQSQSHAANSAAAAAAQASIAAAAAGQWDQLAALAARTALTPHHMLHPHSHYAAKGSGGGAGGGKRDAMISGSYGQTAVASGKLQQSQVQQQQPQQQQQHCLPPPPWDATSMLMDRSPMATVPSNYQAGPDTNPMRLYSATPTAGAASGGSASVGGGGAVSGAGATGAVNTATDKLSGKYRQYLRSQRMHPYAAAASLNLAAAAAAAGQTSFVPFSSAATAVAATPTFQHLPQISCYNV
B7 showed an MAPPIT interaction score (corto; MAPPIT configuration: N-C) of 0.538 and an MAPPIT interaction score (corto; MAPPIT configuration: N-N) of 0.215.

B8: cpb (protein)
chain: MSEMQMDCALDLMRRLPPQQIEKNLIDLIDLAPDLCEDLLSSVDQPLKIAKDKEHGKDYLLCDYNRDGDSYRSPWSNSYYPPLEDGQMPSERLRKLEIEANYAFDQYREMYYEGGVSSVYLWDLDHGFAAVILIKKAGDGSKMIRGCWDSIHVVEVQEKTTGRTAHYKLTSTAMLWLQTNKQGSGTMNLGGSLTRQQEQDANVSESSPHIANIGKMVEEMENKIRNTLNEIYFGKTKDIVNGLRSTQSLADQRQQAAMKQDLAAAILRRNVKPESN
In the case of B8, the MAPPIT interaction score (cpa) is reported as 3.35 (active).

B9: PrBP (protein)
chain: MGSDDQSAGDRIQKGFQINYMILRDADSGKIIWQENKDFSAPDQEHEARVPVKILDMRAVSREINFSTIESMENFRLDQKVLFKGRIMEEWFFEMGFVGANTTNTWQSTIEAAPESQMMPAKVLNGNVTIQTSFYDNETLITKSVVRLYYI
B9 was tested, and the MAPPIT interaction score (dnd) was 4.87 (active).

B10: Ssrp (protein)
chain: MTDSLEYNDINAEVRGVLCSGRLKMTEQNIIFKNTKTGKVEQISAEDIDLINSQKFVGTWGLRVFTKGGVLHRFTGFRDSEHEKLGKFIKAAYSQEMVEKEMCVKGWNWGTARFMGSVLSFDKESKTIFEVPLSHVSQCVTGKNEVTLEFHQNDDAPVGLLEMRFHIPAVESAEEDPVDKFHQNVMSKASVISASGESIAIFREIQILTPRGRYDIKIFSTFFQLHGKTFDYKIPMDSVLRLFMLPHKDSRQMFFVLSLDPPIKQGQTRYHYLVLLFAPDEETTIELPFSEAELRDKYEGKLEKEISGPVYEVMGKVMKVLIGRKITGPGNFIGHSGTAAVGCSFKAAAGYLYPLERGFIYIHKPPLHIRFEEISSVNFARSGGSTRSFDFEVTLKNGTVHIFSSIEKEEYAKLFDYITQKKLHVSNMGKDKSGYKDVDFGDSDNENEPDAYLARLKAEAREKEEDDDDGDSDEESTDEDFKPNENESDVAEEYDSNVESDSDDDSDASGGGGDSDGAKKKKEKKSEKKEKKEKKHKEKERTKKPSKKKKDSGKPKRATTAFMLWLNDTRESIKRENPGIKVTEIAKKGGEMWKELKDKSKWEDAAAKDKQRYHDEMRNYKPEAGGDSDNEKGGKSSKKRKTEPSPSKKANTSGSGFKSKEYISDDDSTSSDDEKDNEPAKKKSKPPSDGDAKKKKAKSESEPEESEEDSNASDEDEEDEASD
B10 showed an MAPPIT interaction score (dre4) of 0.764.

B11: eIF3m (protein)
chain: MTSHPVFIDLSLDEQVQELRKYFKKLGAEISSEKSNKGVEDDLHKIIGVCDVCFKDGEPSQIDGILNSIVSIMITIPLDRGENIVLAYCEKMTKAPNLPLGKVCLQSLWRLFNNLDTASPLRYHVYYHLVQVAKQCEQVLEVFSGVDQLKSQFANCPPSSEQMQKLYRLLHDVTKDTNLELSSKVMIELLGTYTADNACVAREDAMKCIVTALADPNTFLLDPLLSLKPVRFLEGDLIHDLLSIFVSEKLPAYVQFYEDHREFVNSQGLNHEQNMKKMRLLTFMQLAESSPEMTFETLTKELQINEDEVEPFVIEVLKTKLVRARLDQANQKVHISSTMHRTFGAPQWEQLRDLLQAWKENLSTVREGLTSVSSAQLDLARSQKLIH
For B11, the MAPPIT interaction score (eIF3f1) was 5.38 (active).

B12: dgt6 (protein)
chain: MDRTIIAPWKAEEKEQSEKLHRKLQGLALVHPLPDELRKLIAWDMFLKPNQVAFVHVMHYLFRLLDPAEFKRRFFWPITDKKSEANFRSSTVEYLKHLNEKHQLHWANIKSYLVVMPGGMRFINFLLEFVGFVIQELIKQREKSLGLEAGTPNVSAKVMARQNAVMKEYASSYVVNLEENTALLRDKTQKIRRLMADLSADMGVPEEQLADDGFLDEFEATAALGVERVITQPTERKFDLEASLCGLKEAIDLFQVKQAENNQSKEAVEKALRGMRVLFDCDAVTEGDFYDPLGASKMDALLNGFNRISGTIAEQLDANDHYNESNAFVTTDLQALRVELSQSEVQLNNLLKKLNEPSKKDKGSANASGSARVQTLQPATPRFESVISSKFVSTPPIRIDMGGGGGRNAPVRLALQDDFNGKQFDALSNSLLAPAPPRSARKLKALDQSTGIDLNGTLNRSKINDPMQMLRTIHKNTSKVKAAPQANLSSLGSKWKQMQASFGFDEAPVPGAAVISPQTSPTDPSDPFTPLSGSECTRIERIPRTSENNTSLIAKSAAVIKVLEVSRNVLNLSTSPSGRLDALVPHTESHQQDVAPRLQLNDRTINDSLQLDPDFNIENDKNAFNVSHKFDFDQIGGEDDLQNISDSVLKDIIF
B12 was tested, and the MAPPIT interaction score (dgt4) was 4.71 (active).
